Reference: PMC5540273 (PLoS ONE, 2017)

Key:
Conditions in all cases: concentration: 1 μM, replicates: in singlicate; n = 1
[1] = system: MAP4K3
[2] = system: MAP4K4
[3] = system: MAP4K5
[4] = system: MAPKAPK2
[5] = system: MAPKAPK5
[6] = system: MARK1
[7] = system: MARK2
[8] = system: MARK3
[9] = system: MARK4
[10] = system: MAST1
[11] = system: T1, MEK1
T1 construct: gene MAP2K1

[12] = system: T2, MEK2
T2 construct: gene MAP2K2

[13] = system: T3, MEK3
T3 construct: gene MAP2K3

[14] = system: T4, MEK4
T4 construct: gene MAP2K4

[15] = system: T5, MEK5
T5 construct: gene MAP2K5

[16] = system: T6, MEK6
T6 construct: gene MAP2K6

[17] = system: MELK
[18] = system: MERTK
[19] = system: MET
[20] = system: T7, MINK
T7 construct: gene MINK1
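Note: KINOMEscan kinase panel screen.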

| Structure (SMILES) | %Inh [1] [%] | %Inh [2] [%] | %Inh [3] [%] | %Inh [4] [%] | %Inh [5] [%] | %Inh [6] [%] | %Inh [7] [%] | %Inh [8] [%] | %Inh [9] [%] | %Inh [10] [%] | %Inh [11] [%] | %Inh [12] [%] | %Inh [13] [%] | %Inh [14] [%] | %Inh [15] [%] | %Inh [16] [%] | %Inh [17] [%] | %Inh [18] [%] | %Inh [19] [%] | %Inh [20] [%] |
| --- | --- | --- | --- | --- | --- | --- | --- | --- | --- | --- | --- | --- | --- | --- | --- | --- | --- | --- | --- | --- |
| NS(=O)(=O)c1cccc(-c2ccc3nccc(-c4cccc(S(N)(=O)=O)c4)c3c2)c1 [GW867253] | 0 | 0 | 0 | 0 | 0 | 7 | 0 | 0 | 25 | 47 | 23 | 30 | 38 | 15 | 41 | 7 | 0 | 14 | 0 | 27 |
| Cc1ccc(NC(=O)c2ccnc(N3CCN(C)CC3)c2)cc1-c1ccc(C(=O)NCC2CC2)cc1 [GW775604] | 9 | 0 | 0 | 0 | 0 | 12 | 0 | 10 | 41 | 0 | 3 | 25 | 1 | 0 | 2 | 11 | 0 | 0 | 0 | 0 |
| Cc1cccc(-c2nc(Nc3ccc4ncsc4c3)c3ccccc3n2)n1 [GW867588] | 9 | 3 | 4 | 0 | 0 | 6 | 0 | 0 | 9 | 21 | 2 | 3 | 3 | 0 | 12 | 0 | 5 | 0 | 0 | 0 |
| Cc1ccc(C(=O)NCC(N)=O)cc1-n1c(C)cc(OCc2ccc(F)cc2F)c(Br)c1=O | 12 | 4 | 0 | 17 | 0 | 24 | 11 | 10 | 16 | 0 | 0 | 26 | 0 | 0 | 2 | 13 | 24 | 3 | 15 | 0 |
| Nc1nc(-c2ccc3c(N)n[nH]c3c2)cc(N2CCCC2)n1 [GSK2227430] | 0 | 0 | 0 | 0 | 0 | 0 | 0 | 0 | 6 | 0 | 0 | 64 | 0 | 0 | 7 | 8 | 0 | 8 | 0 | 10 |
| COc1cc2ncn(-c3cc(OCc4sccc4Cl)c(C(N)=O)s3)c2cc1OC [GSK448459] | 50 | 0 | 99.1 | 0 | 0 | 0 | 0 | 0 | 0 | 0 | 0 | 0 | 0 | 15 | 99.8 | 0 | 0 | 23 | 8 | 50 |
| NS(=O)(=O)c1cccc(-c2ccc3ncc(N4CCOCC4)nc3c2)c1 [GSK1535721] | 0 | 0 | 0 | 7 | 0 | 0 | 11 | 0 | 0 | 0 | 11 | 0 | 0 | 23 | 16 | 4 | 17 | 9 | 0 | 27 |
| Cc1nnc(-c2ccc3occ(-c4ccc(C(C)O)cc4)c3c2)o1 (centres unmarked) | 7 | 12 | 15 | 21 | 19 | 7 | 16 | 0 | 8 | 0 | 10 | 24 | 11 | 15 | 8 | 8 | 12 | 3 | 5 | 0 |
| O=C(NCCCN1CCOCC1)c1cccc(Nc2nccc(Nc3ccc(Oc4ccccc4)cc3)n2)c1 [GW663929] | 0 | 6 | 0 | 0 | 0 | 0 | 19 | 8 | 0 | 0 | 71 | 77 | 7 | 21 | 100 | 11 | 10 | 0 | 0 | 18 |
| C[C@@H](Oc1cc(-n2cnc3ccc(NC(=O)NC(C)(C)C)cc32)sc1C(N)=O)c1ccccc1Cl [GSK346294] | 0 | 2 | 0 | 12 | 0 | 1 | 0 | 0 | 9 | 0 | 0 | 0 | 0 | 14 | 18 | 0 | 21 | 8 | 0 | 4 |
